This is an account of results in PubChem BioAssay (NCATS).

Results filed as inconclusive are left out. Where a call stands in place of a potency, no number is given. Active and inactive are the calls of the source. Calls come from the whole dose curve; as a rule, active = well fitted cell-killing curve with a large enough effect; inconclusive = small, poorly fitted or top-dose-only effect; inactive = flat fitted curve, though single readings scatter.
Potency is the fitted concentration of half-maximal effect.

The test is described as follows: KB-3-1 Cancer Cell Toxicity qHTS against the NCATS CANVASS Library (AID 1347366). Note: nearly all actives have a fitted effect of over 75% in size. The conditions noted are these: KB-3-1 viability, CellTiter-Glo luminescence, 72 h; series mostly up to 46.1 µM. The source says:
Natural products and their derivatives continue to be wellsprings of nascent therapeutic potential. However, many laboratories have limited resources for biological evaluation, leaving their previously isolated or synthesized compounds largely or completely untested. To address this issue, the Canvass library of natural products was assembled (https://tripod.nih.gov/canvass), in collaboration with academic and industry researchers, for quantitative high-throughput screening (qHTS) across a diverse set of cell-based and biochemical assays. The pure (>85% purity by liquid chromatography/mass spectrometry [LC/MS]) Canvass library of 346 natural products were submitted by 45 academic laboratories and companies around the world. We collected pure natural products to circumvent deconvolution and structure elucidation due to time and resource limitations. The library was formatted into 1536-well plates and evaluated in 50 qHTS (in an 11-pnt concentration series) bioassays with broad scope of disease-relevant mechanisms. The resulting data set from 50 different assays was then systematically analyzed to identify overall trends and specific natural products with interesting biological activities. Reported herein are the results of each individual qHTS and their corresponding assay protocol. […] National Center for Advancing Translational Sciences (NCATS), Rockville, MD National Institute of Health (NIH), Bethesda, Maryland
Cancer Cell Toxicity qHTS protocol 1. In a 1536 well, tissue culture treated white solid bottom plates (Corning 7494), 5 uL of KB-3-1 cell solution (final concentration of 500 cells / well) was dispensed using the Multidrop Combi dispenser (Thermo Fisher Scientific) into columns 3-48, rows 1-32. DMEM + 10% FBS + 100 U/mL penicillin / 100ug/mL streptomycin media solution was dispensed into column 1-2, row 1-32 also using the Multidrop Combi dispenser. 2. Control and Compounds were pin transferred (~23nL volume) to the assay plates via Wako Pin-tool (Wako Automation, Richmond VA) equipped with a 1536 pin head. The compounds were transferred to columns 5-48 resulting in a final concentration ranging from 0.17 nM to 103 uM. Dose response titration of Bortezomib was pin transferred into column 3, rows 1-32 (2mM; 1:2 dilution; 16 points; n = 2) resulting to a final concentration range of 0.3nM - 9.2uM. 3. The assay plates were further incubated in the at 37C, 5% CO2, 95% Rh for 72 hr. 4. After incubation, 2.5uL of CellTiter-Glo reagent (Promega) was added to the assay plates (column 1-48, rows 1-32) using the Multidrop Combi dispenser. 5. The assay plates were incubated at room temperature for 10 minutes. 6. Luminescence signal was acquired via the ViewLux plate reader (PerkinElmer) using a clear emission filter, 1 sec exposure, and 1x binning settings.
Consider `CCN1C[C@]2(C)CC[C@@H](O)[C@]34C1[C@H](C[C@H]23)C12CCC(CC14)[C@](O)(CO)[C@H]2O` (stereo partly specified), for which the Potency result was “inactive”.

`CNCCc1ccccc1`: the Potency result was “inactive”.

Consider `COc1ccc2c(c1)[nH]c1c(C)nccc12`, for which the Potency was 42.9 µM (active).

For the compound `C[C@@H]1CC[C@@H](c2ccoc2)N2C[C@@]3(CC[C@@H]12)CS[C@@]1(CC[C@H]2[C@H](C)CC[C@@H](c4ccoc4)N2[C@@H]1O)C3`, the Potency was 8.33 µM (active).

For `CC1=CC2CC[C@@H]3[C@@H](C)C[C@H](C)[C@@H](C1)N23` (stereo partly specified), the Potency entry is “inactive”.

On to `CC=C1CN(C=O)[C@H]2C[C@@H]1[C@@H](C(=O)OC)[C@@]13CCOC21Nc1ccccc13` (stereo partly specified), for which the Potency entry was “inactive”.

Consider `CO[C@H](c1ccccc1)[C@H]1NC(=O)C(C)NC(=O)C(C[C@@H](C)CO)N(C)C(=O)[C@@H](C(O)c2cn(C(C)(C)C3CO3)c3ccccc23)NC(=O)C(C(C)C=C(C)C)NC(=O)C(CC(C)C)N(C)C(=O)C(C(C)C)NC1=O` (stereo partly specified), for which the Potency entry is “inactive”.

`c1ccc2c3c([nH]c2c1)CNCC3`: the Potency result is “inactive”.

Take `CN1C(=O)[C@]23CC4C(C)(C)[C@@]5(C[C@@]41CN2CC[C@@]3(C)O)C(=O)Nc1c5ccc2c1OC=CC(C)(C)O2` (stereo partly specified): the Potency entry is “inactive”.

As to `CCCCC[C@@H]1OC(=O)[C@@H](C)N(C)C(=O)[C@H](CCCCC)OC(=O)C(C)N(C)C(=O)[C@H](CCCCC)OC(=O)[C@@H](C)N(C)C(=O)[C@H](CCCCC)OC(=O)C(C)N(C)C1=O` (stereo partly specified), the Potency was 9.35 µM (active).

For `CN(C)Cc1c[nH]c2ccccc12`, the Potency entry was “inactive”.

In the case of `CC[N@@+]1([O-])C[C@]2(C)CC[C@@H](O)[C@@]34C5C[C@H]6CC[C@@]5(C(C[C@H]23)C41)[C@H](O)[C@@]6(O)CO` (stereo partly specified), the Potency result was “inactive”.

For the compound `O=C(c1ccccc1O)c1[nH]c(Cl)c(Cl)c1-n1c(C(=O)c2ccccc2O)cc(Cl)c1Cl`, the Potency was 2.35 µM (active).

Regarding `C=C1[C@@H](C)[C@H]2[C@H](Cc3ccccc3)NC(=O)[C@]23OC(=O)/C=C/[C@H](O)CCC[C@@H](C)C/C=C/[C@H]3[C@@H]1O`, the Potency is 4.69 µM (active).

`COC(=O)C1=C2Nc3ccccc3[C@@]23CCN2CC(C(C)=O)C1C[C@H]23` (stereo partly specified): the Potency entry is “inactive”.

Consider `CCC[C@H]1CC[C@H]2[C@H](C)CCC[C@H]2N1`, for which the Potency entry was “inactive”.

With `CCC(=O)CCCCC[C@@H]1NC(=O)[C@H]2CCCCN2C(=O)[C@H]([C@@H](C)CC)NC(=O)[C@H](Cc2cn(OC)c3ccccc23)NC1=O`, the Potency is 1.18 µM (active).

`CC[C@@H]1CN2CC[C@@]3(O)C(=Nc4cccc(OC)c43)[C@@H]2C[C@@H]1/C(=C\OC)C(=O)OC`: the Potency entry was “inactive”.

Take `COc1ccc(C23Oc4cc(OC)cc(OC)c4[C@](O)([C@H](c4ccccc4)C2C(=O)NCCCCNC(=O)c2ccccc2)[C@@H]3O)cc1` (stereo partly specified): the Potency entry is “inactive”.

Regarding `CCCC[C@@H]1CC[C@H]2CCCC(CCC)N12` (stereo partly specified), the Potency result is “inactive”.

Consider `CC(=O)N[C@H]1CCN2CCC[C@H]12`, for which the Potency entry was “inactive”.

For the compound `CO[C@@H](/C=C/CC/C=C/C(=O)O)[C@@H](O)[C@H](C)/C=C(\C)[C@@H](O)[C@H](C)C(=O)CCCC1CC(=O)NC(=O)C1`, the Potency result was “inactive”.

For the compound `CNCCc1ccc(O)cc1`, the Potency entry was “inactive”.

In the case of `COc1ccc2c3c([nH]c2c1)C(C)=NCC3`, the Potency result is “inactive”.

Take `CO[C@@H](/C=C/CC/C=C/C(=O)O)[C@@H](O)[C@H](C)[C@@H](O)/C(C)=C/[C@H](C)C(=O)CCCC1CC(=O)NC(=O)C1`: the Potency entry was “inactive”.

Consider `C/C=C1/CN2CC[C@]34C(=Nc5ccccc53)[C@@H]2C[C@@H]1[C@H]4C(=O)OC`, for which the Potency entry was “inactive”.

On to `NCCc1ccccc1`, for which the Potency entry is “inactive”.

As for `CC1=CC(=O)C2=C(C)C[C@H](O)[C@@H]3[C@H](OC(=O)[C@@H]3C)[C@@H]12`, the Potency result is “inactive”.

In the case of `CCN1C[C@]2(C)CC[C@H](O)[C@]34C1C(C[C@H]23)[C@@]12CC[C@H](CC14)[C@](O)(COC(=O)c1ccc(OC)c(OC)c1)[C@H]2O` (stereo partly specified), the Potency entry is “inactive”.

As to `C[C@]12CC(O)C3[C@@H](CCC4C[C@@H](O)CC[C@@]43CO)[C@@]1(O)CCC2C1=CC(=O)OC1` (stereo partly specified), the Potency result is “inactive”.

For the compound `CNCCc1c[nH]c2ccccc12`, the Potency entry was “inactive”.
